According to PubChem BioAssay AID743287 (Broad Institute, 2014):
Out of some 370,000 compounds screened, about 2,300 (0.62%) were called active.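 Rule for the calls: active = lowest replicate activation of at least 40%, so every replicate reaches that level; inactive = the rest.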 Shown is part of a subset that was picked to be rich in actives.

test: primary screen for activators of insulin secretion dependent on glucose, INS-1E cells, GLuc reporter luminescence (AID 743287); conditions: INS-1E GLuc reporter insulin secretion, 2-3 h, at 16.6 µM, hits give high values;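 note: 0% = median of neutral control wells and 100% = median of IBMX positive control wells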

Row | Structure (SMILES) | activation
1 | CN(CCC(=O)Nc1cc(S(=O)(=O)N(C)C)ccc1Cl)CC(=O)Nc1ccc(F)cc1 | -1.06% (inactive)
2 | C[C@@H]1CN([C@@H](C)CO)C(=O)Cc2cc(NC(=O)Cc3ccccc3)ccc2O[C@H]1CN(C)Cc1ccc(C(=O)O)cc1 | 12.1% (inactive)
3 | Cc1ccc2[nH]c(=O)c(CN(C)S(=O)(=O)c3cccc4nonc34)cc2c1 | 6.21% (inactive)
4 | O=C1CNC[C@H]2[C@@H](c3ccc(C4=CCCC4)cc3)[C@@H](CO)N12 | 2.03% (inactive)
5 | CCC1OC(C2CC2)CC2=C1C(=O)OC(C)(C)O2 (stereo unspecified) | 44.5% (active)
6 | N#Cc1ccc(OCCCN2CCC(C(O)(c3ccccc3)c3ccccc3)CC2)c(F)c1 | -32.8% (inactive)
7 | COC(=O)C[C@H]1C=C[C@H](NC(=O)Nc2ccc(C(F)(F)F)cc2)[C@@H](CO)O1 | 15.4% (inactive)
8 | COc1ccccc1NC(=O)N1CCCCN2[C@@H](CO)[C@@H](c3ccc(C#Cc4ccccc4)cc3)[C@@H]2C1 | -22.8% (inactive)
9 | COc1ccc(S(=O)(=O)N2CCOCC2)cc1NC(=O)COc1ccccc1 | 43.9% (active)
10 | COc1ccc(NC(=O)N(C)C[C@@H]2Oc3c(NS(=O)(=O)c4cn(C)cn4)cccc3C(=O)N([C@H](C)CO)C[C@@H]2C)cc1 | 8.28% (inactive)
11 | C[C@H]1CN([C@@H](C)CO)C(=O)c2c(c3ccccc3n2C)-c2ccccc2CO[C@@H]1CN(C)C(=O)Nc1ccnc(N2CCOCC2)c1 | -10.3% (inactive)
12 | CO[C@H]1CN(C)C(=O)c2cc(NS(C)(=O)=O)ccc2OC[C@@H](C)N(C(=O)NC(C)C)C[C@@H]1C | 8.6% (inactive)
13 | O=C(CNC(=O)c1cc(S(=O)(=O)N2CCOCC2)ccc1N1CCCC1)Nc1ccc(F)c(F)c1 | -28.2% (inactive)
14 | C[C@@H]1CC=CC[C@H](c2ccc(F)cc2)NC(=O)[C@@H](Cc2ccccc2)N(C)C(=O)c2ccccc2O1 (mixture of isomers) | -20.2% (inactive)
15 | CCC(=O)N(C)C[C@@H]1Oc2ncc(C#Cc3ccccc3)cc2C(=O)N([C@@H](C)CO)C[C@H]1C | -1.97% (inactive)
16 | CCCN(CCC)C(=S)Nc1cc(C(=O)OC)ccc1C(=O)OC | 20.1% (inactive)
17 | O=C(NCC[C@@H]1CC[C@H](NC(=O)C2CCCCC2)[C@@H](CO)O1)Nc1ccc(Cl)cc1 | -11.1% (inactive)
18 | CCOC(=O)c1cc(S(=O)(=O)NCCc2ccc(OC)c(OC)c2)cn1C | 13.8% (inactive)
19 | C[C@H](CO)N1C[C@H](C)[C@@H](CN(C)C(=O)Nc2cc(F)ccc2F)Oc2cc(C#CC3CC3)ccc2S1(=O)=O | -8.09% (inactive)

Row | Structure (SMILES) | activation
20 | COc1cccc2cc(-c3cc(=O)oc4cc(C)c(O)cc34)oc12 | 78.5% (active)
21 | N#Cc1cccc(-c2ccc([C@H]3[C@@H](CO)N[C@@H]3CNC(=O)C3CCC3)cc2)c1 | 7.07% (inactive)
22 | COC(=O)C1=C(C)NC(=S)NC1c1ccc(OCC(=O)N2CC(C)OC(C)C2)c(OC)c1 (stereo unspecified) | 8.95% (inactive)
23 | O=C(Cc1ccncc1)N1CC[C@@H]2[C@@H](CO)Nc3ccc(C4=CCCCC4)cc3[C@@H]21 | 8.52% (inactive)
24 | CCC[C@H]1CCCC/C=C\CCCC(=O)OCCN1C(=O)OC(C)(C)C | 66.4% (active)
25 | COc1ccc(CN2CCOC2=O)cc1OC | 59.2% (active)
26 | O=C(NCC1CCCCC1)c1cc(S(=O)(=O)N2CCCCC2)ccc1N1CCOCC1 | -3.7% (inactive)
27 | COc1ccc(CNC(=O)COC(=O)CCS(=O)(=O)c2ccc(C)cc2)cc1OC | 45.1% (active)
28 | C/C=C/c1ccc2c(c1)O[C@@H](CN(C)C(=O)c1ccncc1)[C@@H](C)CN([C@H](C)CO)S2(=O)=O | 9.46% (inactive)
29 | C[C@@H]1CN([C@H](C)CO)C(=O)c2cc(NC(=O)Cn3cnnn3)ccc2O[C@@H]1CN(C)C(=O)Nc1ccc2c(c1)OCO2 | 6.33% (inactive)
30 | CC(C)(C)Oc1ccccc1Nc1nc(NCCO)nc(N2CCCC2)n1 | -9.68% (inactive)
31 | O=C(CC1CC1)N1[C@@H](CO)[C@H](c2ccccc2)C12CN(Cc1cccnc1)C2 | 2.36% (inactive)
32 | CCc1nc2c(OCc3ccccc3)cccn2c1N(C)C(=O)c1ccco1 | 17.3% (inactive)
33 | COC(=O)c1ccc(C(=O)Nc2cc(Cl)ccc2Cl)cc1NC(=O)c1ccccc1C | 82.6% (active)
34 | COCC(=O)N(C)C[C@@H]1Oc2cc(C#CC3CC3)ccc2S(=O)(=O)N([C@H](C)CO)C[C@H]1C | 5.41% (inactive)
35 | CN(C)CCNC(=O)c1cccc(-c2cnc3c(NC=O)cc(-c4cccc(C(F)(F)F)c4)cn23)c1 | 52.7% (active)
36 | COC(=O)C1=C(C)N(Cc2cccc(C(F)(F)F)c2)C(=NCc2cccc(C(F)(F)F)c2)NC1c1ccccc1C(F)(F)F (stereo unspecified) | 23.9% (inactive)
37 | CO[C@@H]1CN(C)C(=O)c2cc(NC(=O)c3cccc(Oc4ccccc4)c3)ccc2OC[C@H](C)NC[C@@H]1C | -6.99% (inactive)
38 | Cc1cc(NC(C)C)n2c(nc3ccccc32)c1C#N | 4.84% (inactive)

Row | Structure (SMILES) | activation
39 | COc1ccc(-c2cc(NC=O)c3ncc(-c4ccccc4)n3c2)cc1OC | 2.43% (inactive)
40 | C[C@H](CO)N1C[C@H](C)[C@@H](CN(C)C(=O)C2CC2)Oc2ncc(C#CC(C)(C)O)cc2C1=O | 3.22% (inactive)
41 | Cc1cc(C)c2oc(C(=O)Nc3ccc(S(=O)(=O)Nc4nccc(C)n4)cc3)cc(=O)c2c1 | 74.6% (active)
42 | CC(C)NC(=O)Nc1ccc2c(c1)CC(=O)N(C)C[C@@H](C)[C@@H](CN(C)C(=O)OC(C)(C)C)O2 | 9.38% (inactive)
43 | Cc1cc(N/C=C\C(=O)c2ccc(Cl)c(Cl)c2)no1 | 76.1% (active)
44 | COc1ccc(-c2cnc3c(c2)C(=O)N([C@@H](C)CO)C[C@@H](C)[C@H](CN(C)C(=O)C2CCCCC2)O3)cc1 | -13.6% (inactive)
45 | COc1ccc2c3c([nH]c2c1)[C@H](CO)N(Cc1nccs1)CC31CCN(Cc2ccncc2)CC1 | 3% (inactive)
46 | O=C(NC[C@@H]1[C@@H](c2ccccc2)[C@@H](CO)N1Cc1ccccn1)C1CCC1 | 1.69% (inactive)
47 | O=C(C[C@H]1C=C[C@H](NC(=O)Nc2cc(F)ccc2F)[C@@H](CO)O1)NCc1ccccn1 | 2.32% (inactive)
48 | C[C@H](CO)N1C[C@H](C)[C@H](CN(C)S(C)(=O)=O)Oc2ncc(C#CCN(C)C)cc2C1=O | 18.2% (inactive)
49 | COc1ccc(S(=O)(=O)N2CCOCC2)cc1NC(=O)CSc1ncnc2ccccc12 | 14.3% (inactive)
50 | COc1cccc(-c2ccc(C#N)c(SCC(=O)NCCc3ccc(Cl)cc3)n2)c1 | 108% (active)
51 | Nc1[nH]c(C(=O)c2ccccc2)c(-c2ccncc2)c1C(=O)NCc1cccc2ccccc12 | 49.2% (active)
52 | CC(=O)Nc1ccc(S(=O)(=O)N2CCC(C(=O)NC3CC3)CC2)cc1 | 29.2% (inactive)
53 | CCn1c(CNC(=O)c2ccco2)nnc1SCC(=O)Nc1cccc(F)c1 | -2.18% (inactive)
54 | Cc1cc(NC(=O)COc2ccccc2C#N)no1 | 10.8% (inactive)
55 | NC(=O)Nc1ccccc1C(=O)NCCc1ccccc1 | 16.6% (inactive)
56 | C[C@H]1CN([C@@H](C)CO)C(=O)c2cc(NC(=O)Cc3cn(C)c4ccccc34)ccc2O[C@@H]1CN(C)Cc1ccc(Cl)c(Cl)c1 | 7.56% (inactive)
